Experimental findings from ChEMBL document CHEMBL3988442, “University of Dundee, Small-Polar-MMV Screening Library” (2021) are described below.

Common to all, as to parameters: scale not given: direction of the effect not stated beside the values
Test [1] addresses Protein translocase subunit SecA (Escherichia coli (strain K12)) (UniProt P10408). Put plainly: Assay to Identify E. coli SecA ATPase Inhibitors. Format: functional. Conditions: 30 µM.
For test [2], the target named is T1, Ubiquitin-activating enzyme e1, putative (Leishmania donovani (strain BPK282A1)) (UniProt E9BSI1).
T1 sequence (whole entry): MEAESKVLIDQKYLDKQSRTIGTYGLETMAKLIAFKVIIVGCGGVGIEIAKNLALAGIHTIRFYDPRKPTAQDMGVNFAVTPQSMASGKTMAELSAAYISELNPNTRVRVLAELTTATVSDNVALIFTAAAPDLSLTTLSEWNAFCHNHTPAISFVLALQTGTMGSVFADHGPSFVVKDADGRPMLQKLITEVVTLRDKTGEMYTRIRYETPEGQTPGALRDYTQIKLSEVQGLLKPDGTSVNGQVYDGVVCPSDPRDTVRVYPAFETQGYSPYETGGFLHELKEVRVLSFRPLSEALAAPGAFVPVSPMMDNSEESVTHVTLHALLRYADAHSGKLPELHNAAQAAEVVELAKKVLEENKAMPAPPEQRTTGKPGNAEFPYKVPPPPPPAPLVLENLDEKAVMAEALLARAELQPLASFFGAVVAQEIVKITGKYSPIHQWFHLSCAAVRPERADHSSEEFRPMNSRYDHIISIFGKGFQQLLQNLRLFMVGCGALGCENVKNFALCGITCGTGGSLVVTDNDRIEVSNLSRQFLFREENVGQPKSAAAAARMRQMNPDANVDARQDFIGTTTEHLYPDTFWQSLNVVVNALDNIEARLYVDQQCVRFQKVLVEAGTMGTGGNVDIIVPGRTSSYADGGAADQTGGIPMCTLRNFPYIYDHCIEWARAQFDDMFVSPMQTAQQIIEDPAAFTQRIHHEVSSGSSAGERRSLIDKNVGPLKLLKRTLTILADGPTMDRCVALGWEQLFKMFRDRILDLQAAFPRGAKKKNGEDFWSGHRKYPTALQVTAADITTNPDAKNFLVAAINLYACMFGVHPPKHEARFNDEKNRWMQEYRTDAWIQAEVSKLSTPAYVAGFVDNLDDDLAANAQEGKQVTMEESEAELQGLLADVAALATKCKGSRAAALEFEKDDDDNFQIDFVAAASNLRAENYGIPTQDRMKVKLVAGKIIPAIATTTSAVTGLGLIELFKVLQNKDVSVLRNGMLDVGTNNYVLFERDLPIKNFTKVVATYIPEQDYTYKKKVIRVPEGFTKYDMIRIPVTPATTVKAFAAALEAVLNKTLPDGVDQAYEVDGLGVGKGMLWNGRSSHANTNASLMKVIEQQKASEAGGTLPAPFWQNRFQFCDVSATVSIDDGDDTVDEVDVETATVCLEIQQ
Put plainly: Leishmania donovani Ubiquitin Activating Enzyme (LdE1). Conditions: 30 µM. Type of test: functional.

Test [3] deals with AMP-activated protein kinase, AMPK (Homo sapiens) (UniProt P54646+O43741+P54619+Q9UGJ0+Q9Y478+Q13131+Q9UGI9). Put plainly: AMP-dependent Kinase enzyme assay. An in vitro enzyme assay that detects ADP turnover that is directly proportional to AMPK activity. This uses naive AMPK that is activated during the assay with MK-8722. Format: functional. Conditions: 30 µM.
Test [4] concerns the target Sialic acid-binding Ig-like lectin 9 (Homo sapiens) (UniProt Q9Y336). Put plainly: Hs-Siglec9 ALPHAscreen SOP 20170721. Conditions: 10 µM. For orientation: In Alpha technology, singlet oxygen from a donor bead excites a nearby acceptor bead.
The subject of a further test is Trypanosoma cruzi. Put plainly: Trypanosoma cruzi phosphomannomutase and mannose-1-phosphate guanylyltransferase assay. Format: functional. Conditions: 10 µM.
In test [5] the target is T2, Arginase-2, mitochondrial (Homo sapiens) (UniProt P78540).
T2 sequence (whole entry): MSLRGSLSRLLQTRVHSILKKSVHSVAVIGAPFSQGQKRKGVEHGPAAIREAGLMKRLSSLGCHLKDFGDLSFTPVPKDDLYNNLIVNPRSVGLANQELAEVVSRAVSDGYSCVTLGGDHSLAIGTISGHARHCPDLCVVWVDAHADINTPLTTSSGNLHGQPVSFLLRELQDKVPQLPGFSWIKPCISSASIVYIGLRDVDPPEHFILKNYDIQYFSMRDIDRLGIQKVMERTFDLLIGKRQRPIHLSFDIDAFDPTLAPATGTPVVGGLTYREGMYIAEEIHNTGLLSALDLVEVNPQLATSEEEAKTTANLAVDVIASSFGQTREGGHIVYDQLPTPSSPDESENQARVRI
In words: in vitro enzyme assay to detect the production of urea directly proportional to the activity of Arginase II. Also: in the data most compounds retested in dose-response had high values. Type of test: functional. Conditions: 33.3 µM.

Test [6] concerns the target T3, Proteasome subunit beta (Trypanosoma cruzi) (UniProt O96673).
T3 sequence (whole entry): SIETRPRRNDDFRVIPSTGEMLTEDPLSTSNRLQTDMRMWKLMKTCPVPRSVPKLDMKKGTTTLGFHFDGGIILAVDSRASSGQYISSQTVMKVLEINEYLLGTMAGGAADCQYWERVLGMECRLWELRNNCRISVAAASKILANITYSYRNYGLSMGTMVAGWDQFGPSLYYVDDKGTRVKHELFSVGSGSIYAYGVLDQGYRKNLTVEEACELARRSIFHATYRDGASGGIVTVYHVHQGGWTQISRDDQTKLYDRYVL
Put plainly: Trypanosoma cruzi proteasome chymotrypsin-like activity (TcProtChymo) assay. Also: in the data most compounds retested in dose-response had high values. Type of test: functional. Conditions: 9.37 µM.

The species named for another test is Homo sapiens. In words: To identify inhibition of the IFN signalling (Jak-Stat) pathway via expression of an eGFP reporter gene under the control of an IFN-stimulated response element (ISRE) containing MxA promoter. Format: functional. Conditions: 30 µM. Background: Reporter assays use an easily measured gene product as a stand-in for the process of interest.

The target of test [7] is T4, Tyrosyl-tRNA synthetase, putative (Trypanosoma cruzi (strain CL Brener)) (UniProt Q4DSP6).
T4 sequence (whole entry): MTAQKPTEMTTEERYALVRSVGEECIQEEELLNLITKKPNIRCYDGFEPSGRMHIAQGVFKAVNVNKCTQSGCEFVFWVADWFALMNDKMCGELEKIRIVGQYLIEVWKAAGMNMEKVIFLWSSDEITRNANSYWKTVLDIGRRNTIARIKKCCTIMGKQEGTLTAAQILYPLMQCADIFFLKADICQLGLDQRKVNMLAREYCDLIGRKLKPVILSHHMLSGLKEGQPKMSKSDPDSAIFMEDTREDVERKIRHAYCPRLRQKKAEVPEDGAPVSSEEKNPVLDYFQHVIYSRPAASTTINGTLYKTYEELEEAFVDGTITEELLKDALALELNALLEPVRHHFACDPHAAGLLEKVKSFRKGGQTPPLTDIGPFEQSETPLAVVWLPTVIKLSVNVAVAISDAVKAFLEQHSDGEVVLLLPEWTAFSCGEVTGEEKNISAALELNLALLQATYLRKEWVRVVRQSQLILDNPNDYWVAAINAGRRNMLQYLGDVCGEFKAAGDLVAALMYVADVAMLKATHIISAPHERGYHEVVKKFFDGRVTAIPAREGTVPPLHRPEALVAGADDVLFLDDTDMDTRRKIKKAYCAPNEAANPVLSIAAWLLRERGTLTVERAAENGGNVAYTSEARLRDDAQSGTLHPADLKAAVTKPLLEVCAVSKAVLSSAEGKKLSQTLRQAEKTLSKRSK
Put plainly: Trypanosoma cruzi tyrosyl tRNA synthetase (TcYRS) _High Tyrosine SOP. Also: in the data most compounds retested in dose-response had high values. Type of test: functional. Conditions: 30 µM.

Test [8] concerns the target T4, Tyrosyl-tRNA synthetase, putative (Trypanosoma cruzi (strain CL Brener)). In words: Trypanosoma cruzi tyrosyl tRNA synthetase (TcYRS) SOP. Type of test: functional. Conditions: 30 µM.
Test [9] has as its target Chromo domain-containing protein 1 (Saccharomyces cerevisiae (strain ATCC 204508 / S288c) (Baker's yeast)) (UniProt P32657). In words: ScCHD-1 Enzyme Inhibition Assay. Also: in the data most compounds retested in dose-response had high values. Conditions: 30 µM. Format: functional.

Molecules are shown by their SMILES. For some of these results: Results with a measured potency or affinity are listed apart.

Chain of Protein translocase subunit SecA (Escherichia coli (strain K12)) (P10408 whole entry): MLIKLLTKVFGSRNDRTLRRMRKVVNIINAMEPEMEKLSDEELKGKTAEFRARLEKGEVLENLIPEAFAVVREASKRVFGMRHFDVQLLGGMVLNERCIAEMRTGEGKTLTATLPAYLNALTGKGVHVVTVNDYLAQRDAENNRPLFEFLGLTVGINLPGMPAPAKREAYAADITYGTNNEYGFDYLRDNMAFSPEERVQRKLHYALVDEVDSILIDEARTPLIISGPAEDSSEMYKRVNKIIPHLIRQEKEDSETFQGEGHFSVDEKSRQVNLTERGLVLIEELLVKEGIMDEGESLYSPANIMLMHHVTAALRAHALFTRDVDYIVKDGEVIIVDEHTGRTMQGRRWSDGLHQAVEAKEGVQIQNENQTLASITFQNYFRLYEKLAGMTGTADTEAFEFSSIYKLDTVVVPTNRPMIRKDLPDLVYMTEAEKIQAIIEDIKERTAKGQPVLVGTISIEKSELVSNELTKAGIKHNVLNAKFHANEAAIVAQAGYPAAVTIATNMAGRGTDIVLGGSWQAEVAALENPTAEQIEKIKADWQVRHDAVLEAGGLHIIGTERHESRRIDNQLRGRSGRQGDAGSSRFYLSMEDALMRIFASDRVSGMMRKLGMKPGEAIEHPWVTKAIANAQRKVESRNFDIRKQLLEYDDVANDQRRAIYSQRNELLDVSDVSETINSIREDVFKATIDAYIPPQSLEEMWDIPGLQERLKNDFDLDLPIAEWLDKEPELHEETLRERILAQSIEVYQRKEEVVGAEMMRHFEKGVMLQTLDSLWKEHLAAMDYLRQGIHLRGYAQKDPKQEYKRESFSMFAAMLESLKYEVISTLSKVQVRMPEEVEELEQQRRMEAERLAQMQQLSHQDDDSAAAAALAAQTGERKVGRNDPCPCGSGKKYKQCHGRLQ
Chain of Chromo domain-containing protein 1 (Saccharomyces cerevisiae (strain ATCC 204508 / S288c) (Baker's yeast)) (P32657 whole entry, the tested form may be a part): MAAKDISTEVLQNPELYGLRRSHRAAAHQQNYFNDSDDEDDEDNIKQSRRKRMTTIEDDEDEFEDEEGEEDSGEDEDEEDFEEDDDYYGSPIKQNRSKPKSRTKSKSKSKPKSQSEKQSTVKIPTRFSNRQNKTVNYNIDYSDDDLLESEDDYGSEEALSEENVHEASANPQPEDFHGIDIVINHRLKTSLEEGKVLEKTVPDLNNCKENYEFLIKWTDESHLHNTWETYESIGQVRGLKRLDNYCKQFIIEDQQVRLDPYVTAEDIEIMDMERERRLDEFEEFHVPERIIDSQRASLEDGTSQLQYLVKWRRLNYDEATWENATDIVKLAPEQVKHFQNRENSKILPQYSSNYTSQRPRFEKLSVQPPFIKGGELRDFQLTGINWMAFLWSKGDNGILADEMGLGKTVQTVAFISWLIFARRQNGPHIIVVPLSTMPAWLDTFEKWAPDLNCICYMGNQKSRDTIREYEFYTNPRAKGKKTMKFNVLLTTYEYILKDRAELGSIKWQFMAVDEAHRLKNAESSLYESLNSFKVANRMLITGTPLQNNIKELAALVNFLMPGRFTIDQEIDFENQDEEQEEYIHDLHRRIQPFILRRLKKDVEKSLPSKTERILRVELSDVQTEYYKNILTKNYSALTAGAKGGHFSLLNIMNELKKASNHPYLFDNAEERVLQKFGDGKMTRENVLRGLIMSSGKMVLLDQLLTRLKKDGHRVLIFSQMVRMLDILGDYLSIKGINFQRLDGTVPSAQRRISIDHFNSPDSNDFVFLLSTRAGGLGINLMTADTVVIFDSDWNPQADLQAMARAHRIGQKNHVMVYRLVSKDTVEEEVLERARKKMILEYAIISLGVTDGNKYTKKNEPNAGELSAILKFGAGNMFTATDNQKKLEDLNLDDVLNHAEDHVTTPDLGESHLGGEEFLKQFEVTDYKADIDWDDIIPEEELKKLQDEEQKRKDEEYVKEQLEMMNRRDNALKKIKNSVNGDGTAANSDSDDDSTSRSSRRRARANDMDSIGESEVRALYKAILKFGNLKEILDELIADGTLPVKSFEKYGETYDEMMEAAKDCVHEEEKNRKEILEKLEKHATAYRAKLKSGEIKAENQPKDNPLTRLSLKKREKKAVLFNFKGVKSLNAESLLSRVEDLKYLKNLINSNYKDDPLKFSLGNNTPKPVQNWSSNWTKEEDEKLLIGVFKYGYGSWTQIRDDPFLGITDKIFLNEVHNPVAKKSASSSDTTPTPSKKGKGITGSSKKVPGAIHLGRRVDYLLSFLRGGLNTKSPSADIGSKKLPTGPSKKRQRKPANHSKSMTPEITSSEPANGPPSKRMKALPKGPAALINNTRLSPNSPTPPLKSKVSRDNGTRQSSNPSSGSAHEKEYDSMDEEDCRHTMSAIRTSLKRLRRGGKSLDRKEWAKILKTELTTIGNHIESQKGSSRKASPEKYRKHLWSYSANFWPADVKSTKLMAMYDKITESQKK
Chain of Sialic acid-binding Ig-like lectin 9 (Homo sapiens) (Q9Y336 whole entry): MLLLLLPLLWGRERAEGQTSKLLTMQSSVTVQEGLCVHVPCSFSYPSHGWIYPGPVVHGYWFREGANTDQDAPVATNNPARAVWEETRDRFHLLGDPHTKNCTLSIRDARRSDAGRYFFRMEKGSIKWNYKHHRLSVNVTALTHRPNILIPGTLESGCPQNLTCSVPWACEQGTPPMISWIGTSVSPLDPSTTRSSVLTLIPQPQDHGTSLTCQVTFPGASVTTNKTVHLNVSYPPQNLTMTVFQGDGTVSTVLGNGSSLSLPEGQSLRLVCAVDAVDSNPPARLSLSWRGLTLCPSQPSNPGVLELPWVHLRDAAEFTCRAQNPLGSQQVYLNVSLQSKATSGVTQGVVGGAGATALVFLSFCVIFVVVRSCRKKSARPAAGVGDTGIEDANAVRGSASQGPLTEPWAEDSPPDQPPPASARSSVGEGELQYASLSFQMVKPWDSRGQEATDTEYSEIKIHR

As for `CC(C)c1ccc(C(C)NC(=O)N2CCC(n3cncn3)CC2)cc1` (stereo unspecified), the Percent Effect was -4.08% in [1]; 10.1% in [2]; -2.45% in test [3]; 13.7% in test [4]; -3.87% in the test on Trypanosoma cruzi; 0% in [5]. Further, the Percent Effect was 5.49% in test [6]; 13.3% in the test listed under Homo sapiens; 3.45% in [7]; 8.86% in test [8]; -3.06% in test [9].

Regarding `Cc1n[nH]c(C)c1C1COCCN1C(=O)Cc1cccc(F)c1` (stereo unspecified), the Percent Effect was 1.02% in test [1]; -2.74% in test [2]; 2.69% in [3]; 0.561% in test [4]; -6.46% in the test with Trypanosoma cruzi; 2.73% in test [5]. Further, the Percent Effect in test [6] is 2.13%; in the test listed under Homo sapiens, -1.33%; in [7] it was -1.07%; in test [8], -2.5%; in test [9], -1.14%.

With `Cc1ccc(C2CSCCN2C(=O)c2ccc(C(N)=O)cc2)o1` (stereo unspecified), the Percent Effect is -2.99% in test [1]; 5.41% in test [2]; -7.52% in test [3]; 13.6% in test [4]; 1.47% in the test on Trypanosoma cruzi; 20.6% in test [5]. The Percent Effect in test [6] was 10%; in the test listed under Homo sapiens it was -21.9%; in test [7] it was 4.3%; in test [8], 11.1%; in test [9], -2.9%.

On to `O=C(CC1CCCC1)NCCn1ccc(-c2ccncc2)n1`, for which the Percent Effect in [1] was -3.35%; in [2], 0%; in test [3] it was 5.83%; in [4] it was 6.39%; in the test on Trypanosoma cruzi, -3.65%; in [5], 3.23%. Moreover, the Percent Effect in test [6] was 1.92%; in the test listed under Homo sapiens, 13.7%; in test [7], -5.29%; in test [8], 3.85%; in test [9], 1.38%.

On to `Cc1nc(CN2CCCN(C(=O)C3(C#N)CCCCC3)CC2)cs1`, for which the Percent Effect is -5.19% in [1]; 5.06% in [2]; -4.31% in test [3]; 9.63% in [4]; -1.79% with Trypanosoma cruzi; 0% in test [5]. Also, the Percent Effect is 7.12% in test [6]; 13.8% in the test filed under Homo sapiens; 6.4% in test [7]; 13.9% in [8]; -3.28% in test [9].

Consider `N#Cc1ncn(CCC(=O)Nc2c(Cl)cccc2Cl)n1`, for which the Percent Effect was -1.01% in [1]; 2.74% in [2]; -1.08% in test [3]; 6.16% in [4]; 1.59% with Trypanosoma cruzi; -24.8% in test [5]. The Percent Effect was 19.6% in test [6]; -3.99% in the test filed under Homo sapiens; 11.5% in test [7]; 21% in [8]; -3.19% in [9].

Consider `O=C(N1CCOCC1)[C@@]12CCO[C@@H]1CCN(CCN1CCCCC1)C2`, for which the Percent Effect was -0.594% in [1]; 14.7% in [2]; -0.279% in [3]; -2.46% in [4]; 1.18% in the test with Trypanosoma cruzi; -4.05% in [5]. For the same compound, the Percent Effect is 20.9% in [6]; -2.62% in the test filed under Homo sapiens; -6.35% in test [7]; 15.4% in test [8]; -11.6% in test [9].

`CS(=O)(=O)CCC(=O)NC1(c2cccc(Br)c2)CC1`: the Percent Effect in test [1] was -2.11%; in test [2], 13.5%; in test [3], -4.94%; in test [4] it was 18.2%; in the test on Trypanosoma cruzi, 6.37%; in [5] it was 1.43%. Further, the Percent Effect is 15% in test [6]; -3.85% in the test listed under Homo sapiens; 3.7% in [7]; 12.2% in [8]; -3.61% in test [9].

Consider `CC(NC(=O)CSCC#N)c1cccc(NC(=O)c2ccccc2)c1` (stereo unspecified), for which the Percent Effect was -6.35% in [1]; 15.8% in [2]; -4.8% in test [3]; 13.9% in test [4]; 4.76% in the test on Trypanosoma cruzi; 1.08% in test [5]. The Percent Effect was 8.38% in test [6]; 12.6% in the test filed under Homo sapiens; 5.42% in test [7]; 23.5% in test [8]; -7.99% in test [9].

With `COc1cccc(OCC(=O)NS(=O)(=O)c2ccc(C)s2)c1`, the Percent Effect in [1] is -3.05%; in test [2], 15.2%; in [3] it was -2.9%; in test [4], -5.56%; in the test on Trypanosoma cruzi it was 5.19%; in test [5], 5.32%. Also, the Percent Effect in test [6] is 10.4%; in the test filed under Homo sapiens, 15.6%; in test [7] it was 2.46%; in [8], 16.5%; in test [9], -4.35%.

For `CCN1CCC(CNCc2cc(OC)ccc2OC)C1` (stereo unspecified), the Percent Effect in test [1] is -3.32%; in test [2] it was 0%; in test [3], -0.832%; in test [4] it was -3.34%; in the test with Trypanosoma cruzi it was -5.66%; in test [5], 0.417%. For the same compound, the Percent Effect is 6.17% in test [6]; 0.331% in the test filed under Homo sapiens; 0.99% in [7]; 1.22% in test [8]; -0.855% in test [9].
